D3 antag = qHTS of D3 Dopamine Receptor Antagonist: qHTS. D3R cells, DiscoveRx beta-arrestin luminescence, antagonist mode; hits give low values. max response, negative = inhibition, %. actives 2.5% (n = 360,000); in the data active means max response below about -50%; further: on the % scale 0 is the no-effect control and ±100 the full control effect
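Cells expressing the human receptor were seeded at 1500 cells/well, incubated overnight at 37 degrees C in 5% CO2, then exposed to library compounds with dopamine controls for 90 minutes at 37 degrees C before luminescent detection.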
D1 antagonist = Antagonist of Human D 1 Dopamine Receptor: qHTS | D(1A) dopamine receptor (Homo sapiens), P21728 | HEK293 TREx D1 cells, calcium flux, dopamine EC80; hits give low values | activity change, negative = inhibition, % at 10 µM | actives 3.2% (n = 360,000); in the data active means activity change below about -30%; further: on the % scale 0 is the no-effect control and ±100 the full control effect
Target sequence (P21728 whole entry, looked up): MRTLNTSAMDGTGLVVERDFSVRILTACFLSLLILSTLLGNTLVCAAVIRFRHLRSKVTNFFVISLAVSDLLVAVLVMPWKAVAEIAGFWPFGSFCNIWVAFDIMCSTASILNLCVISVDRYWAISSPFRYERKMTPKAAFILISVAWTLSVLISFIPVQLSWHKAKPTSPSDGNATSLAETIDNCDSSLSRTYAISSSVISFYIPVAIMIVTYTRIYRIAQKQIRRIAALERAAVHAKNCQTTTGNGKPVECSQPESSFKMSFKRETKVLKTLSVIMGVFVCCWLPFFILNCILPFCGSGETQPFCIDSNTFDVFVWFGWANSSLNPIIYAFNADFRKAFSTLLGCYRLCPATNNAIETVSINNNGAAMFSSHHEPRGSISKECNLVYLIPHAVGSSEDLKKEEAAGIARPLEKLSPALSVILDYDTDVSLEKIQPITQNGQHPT
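HEK293 T-REx cells expressing inducible, force-coupled D1 receptor; no-wash Ca dye, 30–90 min RT. Cmpd → 180 s read at 1 Hz → EC80 DA → 180 s read.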
D1 agonist = Allosteric Agonists of the Human D1 Dopamine Receptor: qHTS. D(1A) dopamine receptor (Homo sapiens), P21728. actives 1% (n = 360,000). activation, % at 2 µM. HEK293 T-REx D1 cells, calcium flux, agonist mode; in the data active means activation above about 30%; further: 0% is about no effect
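Agonism was scored from calcium flux recorded over 180 s (1 read/s) after pintool compound addition, following a 10-cycle baseline. Cells were inducible force-coupled HEK293 TREx D1, plated overnight at 30 C and loaded with no-wash calcium dye.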
D1 PAM = Potentiators of Human D1 Dopamine Receptor: qHTS. HEK293 TREx D1 cells, calcium flux, dopamine EC20 potentiation. potentiation, % at 10 µM. actives 0.036% (n = 360,000). AID 504651, 2011; in the data active means potentiation above about 30%; further: 0% is about no effect
D3 ag = qHTS of D3 Dopamine Receptor Agonist: qHTS; actives 0.58% (n = 410,000); D3R DiscoveRx beta-arrestin cells, luminescence, 90 min; max activation, %; D(3) dopamine receptor (Homo sapiens), P35462; AID 652048, 2013; in the data active means max activation above about 30%; further: 0% is about no effect
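Cells at 1500/well, incubated overnight, then treated with pinned compounds (dopamine as control) for 90 min at 37 degrees C. DiscoveRx reagent added for 30 - 60 minutes at room temperature; luminescence read.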
* hit, by the source's call; ! = not confirmed by another sample. Sampled rows, rich in hits. Any-hit rate of the full collection: about 6.1%.

For O=C(NNC(=O)c1ccc(Br)s1)c1cccc(Cl)c1 the results were D3 antag -14.8, D1 antagonist -6.8, D1 agonist 0.3, D1 PAM -4.2 and D3 ag -5.9.
Screening O=C(Nc1ccc(-c2nc3c(ccc4ccccc43)o2)cc1)c1ccco1 returned D3 antag 59.0, D1 antagonist -7.2, D1 agonist 1.1, D1 PAM -3.4 and D3 ag 46.3*.
Screening COc1ccc(S(=O)(=O)c2c(O)c3ccc(C(=O)NCc4ccc(F)cc4)cc3[nH]c2=O)cc1 returned D1 antagonist 2.1, D1 agonist 1.8, D1 PAM -1.2 and D3 ag -4.9.
Screening CCn1cc([N+](=O)[O-])c(C(=O)Nc2ccc3c(c2)OCCO3)n1 returned D3 antag 17.1, D1 antagonist -75.2*, D1 agonist 0.0, D1 PAM -7.0 and D3 ag -12.6.
`Cc1ccc2c(c1)c(=O)c(C(=O)c1ccc3c(c1)OCO3)cn2Cc1cccc(F)c1` gave D1 antagonist -65.9*, D1 agonist 1.8, D1 PAM -3.0 and D3 ag -1.7.
For CCCn1c(CNC(=O)c2ccccc2)nc2ccccc21 the results were D3 antag -78.6*, D1 antagonist 12.5, D1 agonist 0.6, D1 PAM -1.6 and D3 ag -8.8.
`O=C(Nc1ccccc1C(F)(F)F)c1ccc(CN2CCC(Cc3ccccc3)CC2)cc1` gave D3 antag -52.3*, D1 antagonist -8.3, D1 agonist 3.0, D1 PAM -3.9 and D3 ag -16.9.
Screening COc1cc(NCCCC(C)N)c2ncccc2c1 (centres undefined) returned D3 antag -54.1*, D1 antagonist 4.3, D1 agonist 3.0, D1 PAM -6.5 and D3 ag -10.2.
COc1cccc(OCc2cc(C(=O)N(C)C3CC(C)(C)NC(C)(C)C3)no2)c1 was read as D3 antag -9.9, D1 antagonist 9.3, D1 agonist 10.8, D1 PAM 1.3 and D3 ag -6.9.
CCn1c(=O)cc(SCC(=O)NCCCN2CCN(c3ccc(F)cc3)CC2)c2ccccc21 was read as D3 antag -67.9*, D1 antagonist -2.9, D1 agonist 1.8, D1 PAM 1.8 and D3 ag -48.5.
`CC(C)CCC1(CCNC(C)c2cccs2)CCOC(C)(C)C1` (centres undefined) gave D3 antag -2.5, D1 antagonist -35.9*, D1 agonist 2.7, D1 PAM -0.8 and D3 ag -6.7.
Screening Cc1ccc(Cn2c(C(C)Nc3nc(-c4ccc(Cl)c([N+](=O)[O-])c4)cs3)nc3cc(C(F)(F)F)ccc32)cc1 (centres undefined) returned D3 antag 17.5 and D3 ag 3.2.
`Cc1ccc(OCC(=O)Nc2cccc(S(=O)(=O)NC3=NCCCCC3)c2)cc1C` gave D3 antag 4.1, D1 antagonist 5.7, D1 agonist 10.0, D1 PAM -1.0 and D3 ag -4.5.
`COc1ccc(CN2CCCC(C(=O)N3CCc4ccccc4C3)C2)cc1OC` (centres undefined) gave D3 antag -60.8*, D1 antagonist -3.3, D1 agonist 0.9, D1 PAM -1.6 and D3 ag -18.7.
For COc1ccc(-n2nc(C#N)c(Cl)cc2=O)cc1 the results were D3 antag -104.4*, D1 antagonist -29.2, D1 agonist 1.2, D1 PAM -1.2 and D3 ag -13.1.
O=C(CSc1nc2ccccc2[nH]1)c1c[nH]c2ccccc12 was read as D3 antag -56.3*, D1 antagonist 10.8, D1 agonist 3.5, D1 PAM 1.6 and D3 ag -10.8.
`Cc1cccc(N2CCN(C(=O)c3ccoc3C)CC2)c1C` gave D3 antag 6.8, D1 antagonist -16.3, D1 agonist 1.5, D1 PAM -5.0 and D3 ag 35.6*.
For COc1ccc(S(=O)(=O)n2cccc2)cc1OC the results were D3 antag -1.4, D1 antagonist -34.5*, D1 agonist 2.2, D1 PAM -5.6 and D3 ag -2.8.
`O=C(CCc1ccccc1)Nc1cc2c(cc1C(=O)O)OCCCO2` gave D3 antag 8.4 and D3 ag -5.1.
Screening C=CCN(CC(=O)NCc1ccc(F)cc1)C(=O)c1csnn1 returned D3 antag -11.9, D1 antagonist -35.3*, D1 agonist 3.8, D1 PAM 8.6 and D3 ag -4.6.
CCC(CC)C(=O)Nc1ccc(Sc2ccc([N+](=O)[O-])cc2)cc1 was read as D3 antag 13.4, D1 antagonist -34.7*, D1 agonist 31.5*, D1 PAM -7.9 and D3 ag -4.7.
Screening CCCCCCCCN1C(=O)[C@H](CC(=O)NCc2ccccc2)C[C@@]2(C(=O)OC)CC(C)(C)CC=C12 returned D3 antag 0.0 and D3 ag -0.5.
For CC(C)N(Cc1ccccc1)C(=S)NC1CCCCC1 the results were D3 antag -1.5, D1 antagonist -31.4*, D1 agonist 4.5, D1 PAM -15.1 and D3 ag 2.3.
For O=C(c1ccccc1)C(CCC(CN1CCOCC1)C(=O)c1ccccc1)CN1CCOCC1 (centres undefined) the results were D3 antag -10.6, D1 antagonist 4.4, D1 agonist -0.1, D1 PAM -2.2 and D3 ag -22.6.
Screening CCOC(=O)c1ccc(NC(=O)c2cnc(N3CCCC3)nc2C)cc1 returned D1 antagonist 8.9, D1 agonist 8.2, D1 PAM 0.6 and D3 ag 2.6.
COc1ccc(N(CC(=O)N2CCN(c3cccc(OC)c3)CC2)S(=O)(=O)c2c(C)noc2C)cc1 was read as D1 antagonist -4.1, D1 agonist -1.2, D1 PAM 1.6 and D3 ag 2.7.
CCOc1ccc(-c2c(C(=O)N/N=C/c3ccco3)nnn2-c2nonc2N)cc1 was read as D3 antag 5.8, D1 antagonist 25.2, D1 agonist 29.2, D1 PAM -4.6 and D3 ag -15.0.
For COc1cc(C(=O)N2CCC(C(=O)Nc3cccc(C(C)=O)c3)CC2)cc(OC)c1OC the results were D3 antag -53.2*, D1 antagonist 0.0, D1 agonist 0.9, D1 PAM -10.2 and D3 ag 0.0.
`Cc1ccc(C(=O)c2ccccc2C(=O)OCC(=O)N2C(C)CCCC2C)cc1` (centres undefined) gave D3 antag 8.2, D1 antagonist 3.2, D1 agonist 0.9, D1 PAM 1.2 and D3 ag 7.2.

Assay outcomes (PubChem BioAssay)
